Results filed as inconclusive are left out. More than one record can exist for a structure, and the calls need not agree. Activity calls are given as the source filed them. The calls were made as follows: active = hit-call score of the fitted dose curve at least 0.9, where 1 is the maximum; inconclusive = response in the unintended direction; inactive = score below 0.9. Peptide text beside a SMILES is read from it.
Each compound was assayed against Peroxisome proliferator-activated receptor gamma (Homo sapiens) (UniProt P37231) (assay: NVS_NR_hPPARg: NovaScreen (NVS) Nuclear Receptor Binding Assay for human Peroxisome Proliferator-activated Receptor gamma (PPARg) (AID 2283370)).
Method: NVS_NR_hPPARg is a biochemical, single-readout assay that uses extracted gene-proteins in a cell-free assay. Measurements were taken 2 hours after chemical dosing in a 384-well plate.NVS_NR_hPPARg is one of one assay component(s) measured or calculated from the NVS_NR_hPPARg assay. It is designed to make measurements of fluorescent polarization, a form of binding reporter, as detected with fluorescence polarization signals by Fluorescence Polarization technology.Data from the assay component NVS_NR_hPPARg was analyzed into 1 assay endpoint. This assay endpoint, NVS_NR_hPPARg, was analyzed in the positive analysis fitting direction relative to DMSO as the negative control and baseline of activity. Using a type of binding reporter, loss-of-signal activity can be used to understand changes in the binding as they relate to the gene PPARG. Furthermore, this assay endpoint can be referred to as a primary readout, because the performed assay has only produced 1 assay endpoint. To generalize the intended target to other relatable targets, this assay endpoint is annotated to the nuclear receptor intended target family, where the subfamily is non-steroidal.
Binding assays used specific radioligands (tritiated, iodinated) with non-radioactive competitive displacement ligands in agonist or antagonist protocols (as indicated) and various reference compounds and inhibitors to titrate specific binding to receptors and transporters. Most enzyme assays (CYPs, kinases, phosphatases, proteases, HDACs) used recombinant protein and specific substrates (fluorescence mostly, some colorimetric and radioactive) and inhibitors, followed by a biochemical separation of substrate and product. All assays for the biochemical HTS were initially run in duplicate at a single concentration (10 uM for CYP450 assays and 25 uM for all others). […] Each assay was run with positive and negative controls, and concurrent controls on every plate. The follow-up (secondary) screen tested active chemical-pairs in concentration series, as well as a few additional assays not tested in the primary screen, some selected negative inactives, and several cases re-run in the concentration series for confirmatory purposes.

Chain of Peroxisome proliferator-activated receptor gamma (Homo sapiens) (P37231 whole entry, looked up): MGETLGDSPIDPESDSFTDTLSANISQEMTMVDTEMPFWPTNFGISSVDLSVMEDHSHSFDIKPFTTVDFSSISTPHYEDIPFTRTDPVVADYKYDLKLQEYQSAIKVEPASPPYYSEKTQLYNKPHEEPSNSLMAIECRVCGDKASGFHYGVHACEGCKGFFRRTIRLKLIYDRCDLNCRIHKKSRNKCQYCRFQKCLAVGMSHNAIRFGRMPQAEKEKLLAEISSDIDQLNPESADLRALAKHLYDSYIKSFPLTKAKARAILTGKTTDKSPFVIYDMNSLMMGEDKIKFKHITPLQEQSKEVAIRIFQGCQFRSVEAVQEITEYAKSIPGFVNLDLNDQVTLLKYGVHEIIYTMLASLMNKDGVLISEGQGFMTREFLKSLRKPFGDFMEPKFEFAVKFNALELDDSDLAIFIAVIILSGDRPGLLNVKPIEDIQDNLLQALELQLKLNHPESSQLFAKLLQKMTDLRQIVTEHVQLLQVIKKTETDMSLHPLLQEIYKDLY

How did the outcome turn out when CCCCCCOC(=O)CCCCC(=O)OCCCCCC was run?
The outcome was “inactive”.

With Nc1ccc(C(=O)O)cc1 as the compound, how does the outcome read?
The outcome was “inactive”.

Which outcome does the source give for Cc1ccc([N+](=O)[O-])cc1N here?
Its outcome is “inactive”.

With C/C=C/C=C/CCCCCCCO as the compound, how does the outcome read?
Its outcome is “inactive”.

CC(C)COC(=O)CC(C(=O)OCC(C)C)S(=O)(=O)O (configuration not stated) was tested. Which outcome did it give?
The outcome was “inactive”.

Which AC50 does the source give for CCCCCCCOC(=O)c1ccc(O)cc1 here?
The AC50 was 12.3 µM (active).

Which outcome does the source give for COC(=O)[C@H](Cc1ccccc1)NC(=O)[C@@H](N)CC(=O)O (H-Asp-Phe-OMe) here?
The outcome was “inactive”.

Which outcome does the source give for CCCCCCCCCCCCc1ccc(O)cc1 here?
Its outcome is “inactive”.

For c1ccc(Nc2cccc3ccccc23)cc1, which outcome is on record?
The outcome was “inactive”.

How did the outcome turn out when C=CCOC(=O)c1ccc(C(=O)OCC=C)c(C(=O)OCC=C)c1 was run?
Its outcome is “inactive”.

How did the outcome turn out when Oc1ccc(-c2ccccc2)c(Cl)c1 was run?
Its outcome is “inactive”.

Which outcome does the source give for CC1=NN(c2ccc(S(=O)(=O)O)cc2)C(=O)C1N=Nc1ccccc1 (configuration not stated) here?
Its outcome is “inactive”.

For C[Si]1(C)O[Si](C)(C)O[Si](C)(C)O[Si](C)(C)O[Si](C)(C)O1, which outcome is on record?
The outcome was “inactive”.

For CCCCCC[C@@H](O)C/C=C\CCCCCCCC(=O)OCC(O)CO (some centres not stated), which outcome is on record?
Its outcome is “inactive”.

With CCCCC/C=C\C/C=C\CCCCCCCC(=O)O as the compound, how does the AC50 read?
Its AC50 is 6.85 µM (active).

How did the outcome turn out when C=C1C[C@H]2[C@@H]3C=C(C)C4=CC(=O)CC[C@]4(C)[C@H]3CC[C@]2(C)[C@@]1(OC(C)=O)C(C)=O was run?
The outcome was “inactive”.

With O=c1c(O)c(-c2ccc(O)cc2O)oc2cc(O)cc(O)c12 as the compound, how does the outcome read?
The outcome was “inactive”.

Which outcome does the source give for CCN1CN(CC)CN(CC)C1 here?
The outcome was “inactive”.

With O=C(O)/C=C/c1ccccc1 as the compound, how does the outcome read?
The outcome was “inactive”.

Which outcome does the source give for CC(C)c1ccc(O)c(C(C)C)c1 here?
Its outcome is “inactive”.

CCOC(=O)c1ccc(C)cc1 was tested. Which outcome did it give?
Its outcome is “inactive”.

With CC(C)(C)NC(=O)[C@H]1CC[C@H]2[C@@H]3CC[C@H]4NC(=O)C=C[C@]4(C)[C@H]3CC[C@]12C as the compound, how does the outcome read?
The outcome was “inactive”.

O=S(=O)(O)c1ccc(N=Nc2c(O)ccc3ccccc23)cc1 was tested. Which AC50 did it give?
The AC50 was 20.7 µM (active).

With CCCCCCC=O as the compound, how does the outcome read?
The outcome was “inactive”.

How did the outcome turn out when O=C(OCc1ccccc1)c1ccc(O)cc1 was run?
The outcome was “inactive”.

And the AC50?
Its AC50 is 10.4 µM (active).

Which AC50 does the source give for CC12CCC(CC1)C(C)(C)O2 here?
Its AC50 is 19.1 µM (active).

Which outcome does the source give for CCc1cccc(C)c1N here?
The outcome was “inactive”.

How did the outcome turn out when CCCCCCCCCCCC(=O)N(C)CC(=O)O was run?
Its outcome is “inactive”.

How did the outcome turn out when CC(C)c1cc(C(C)C)cc(C(C)C)c1 was run?
The outcome was “inactive”.

With Oc1ccccc1Cc1ccccc1O as the compound, how does the outcome read?
The outcome was “inactive”.

For CC(C)(C)N, which outcome is on record?
The outcome was “inactive”.

From PubChem BioAssay (EPA / NIEHS)
